High-throughput results deposited in PubChem BioAssay by University of Pittsburgh Molecular Library Screening Center.
This excerpt belongs to a sample that is enriched for hits.
HIV RNase H inh-1: blocks HIV-1 RNase H cleavage of RNA/DNA duplex | P04585 | inhibition, % at 10 µM | RT-RNase H RNA/DNA duplex cleavage, fluorescence | 65,000 compounds, 1.9% hits; in the data active = inhibition above about 50%
HIV RNase H inh-2: confirmation of HIV-1 reverse transcriptase RNase H inhibitors. 1,000 compounds, 39% hits. AID 651. inhibition, % at 10 µM. Recombinant RT RNase H, fluorescent RNA/DNA duplex cleavage. shares compounds with HIV RNase H inh-1; in the data active = inhibition above about 48%; inconclusive = no clear call, values can overlap the other calls
Large screens that a line does not name were inactive (follow-up assays come after a bar, where shown).

CCOC(=O)CSC1=C(C#N)C(c2ccc(OC)cc2)C2=C(CC(C)(C)CC2=O)N1 (stereo not drawn)	none
Cc1cc(C)nc(SCC(=O)Nc2ccc(N3CCOCC3)cc2)n1	none
O=C(NCc1ccco1)c1c2c(nc3ccccc13)CCC2	HIV RNase H inh-1 64.8 | HIV RNase H inh-2 inactive
CCOc1ccc2nc(NC(=O)C3CCCN(S(=O)(=O)c4cccs4)C3)sc2c1 (stereo not drawn)	none
CN(C)CC(C)(C)NS(=O)(=O)c1ccc(Cl)cc1	none
CC1Cc2cc(C3(O)C(=O)c4ccccc4C3=O)ccc2N1 (stereo not drawn)	none
Cc1ccc(CSc2nc3c(c(=O)[nH]c(=O)n3C)n2CCC(C)C)cc1	none
CN1CCN(C2=C(Cl)C(=O)N(CCc3ccccc3)C2=O)CC1	none
COc1ccc2[nH]cc(C(=O)CN3CCC(C)CC3)c2c1	none
C=CCn1c(O)c(CN2CCOCC2)c(C)c(C#N)c1=O	none
c1ccc(CNc2nc3ccccc3[nH]2)cc1	none
C/C=C/CSc1nc2c(c(=O)[nH]c(=O)n2C)n1Cc1ccc(C)cc1	HIV RNase H inh-1 80 | HIV RNase H inh-2 72
CN(Cc1ccccc1)C1CC(=O)N(c2ccc(C(=O)O)cc2)C1=O (stereo not drawn)	HIV RNase H inh-1 77 | HIV RNase H inh-2 inactive
CCN(CC)S(=O)(=O)c1ccc(NC(=O)C(OC)c2ccccc2)cc1 (stereo not drawn)	none
CS/C(=N\S(=O)(=O)c1cccs1)NC(=O)CSc1nc2ccccc2s1	HIV RNase H inh-1 73 | HIV RNase H inh-2 inactive
CN1CCN(C2=C(Cl)C(=O)N(Cc3ccccc3)C2=O)CC1	none
N#CC(C#N)=c1ccc2c(c1)NC1(CCCCC1)N=2	none
COc1ccc(-n2nc(C(=O)NCc3ccco3)c3c4ccccc4n(C)c3c2=O)cc1Cl	HIV RNase H inh-1 71 | HIV RNase H inh-2 inactive
Cc1cccc(C(=O)OCC(=O)Nc2ccc(N3CCCCC3)cc2)c1O	HIV RNase H inh-1 88 | HIV RNase H inh-2 53
CC1(C)Cc2c(sc3ncnc(N)c23)CO1	none
O=C(O)C(Oc1ccc2c3c(c(=O)oc2c1)CCC3)c1ccccc1 (stereo not drawn)	none
COC(=O)CSc1ncnc2c1sc1nc(-c3ccco3)c3c(c12)CC(C)(C)OC3	HIV RNase H inh-1 60.5 | HIV RNase H inh-2 inactive
CC(C)(C)Nc1nc(NC(C)(C)C)nc(-n2ccnc2)n1	none
Cc1ccc(N(C(C)C(=O)O)S(=O)(=O)c2c(C)n[nH]c2C)cc1 (stereo not drawn)	none
c1ccc2c(c1)nc1n2C2(N3CCOCC3)CCCC2C1N1CCOCC1 (stereo not drawn)	none
Cc1cccc(N2CCN(c3nnnn3-c3ccccc3)CC2C)c1 (stereo not drawn)	none
CCOC(=O)c1cnc(SCC(=O)Nc2sc(C)c(C)c2C#N)nc1N	HIV RNase H inh-1 62.9 | HIV RNase H inh-2 inactive
Cc1ccc(Cn2c(Sc3ncccn3)nc3c2c(=O)[nH]c(=O)n3C)cc1	none
CCC(Oc1ccccc1)C(=O)Nc1ccc(-c2nnc(-c3ccco3)o2)cc1 (stereo not drawn)	none
CCOc1ccc(C(=S)N2CCOCC2)cc1	none
O=C(CN1C(=O)C2CC=CCC2C1=O)NC1=NCCS1 (stereo not drawn)	none
O=C(CN(C(=O)c1ccc2c(c1)OCCO2)c1ccccc1)NCC1CCCO1 (stereo not drawn)	none
COc1ccc(N2CSC3=C(C#N)C(c4cccs4)CC(=O)N3C2)cc1 (stereo not drawn)	HIV RNase H inh-1 68.1 | HIV RNase H inh-2 inconclusive
COc1cc(OC)cc(C(=O)Nc2ccc(-c3nc4ccccc4o3)cc2)c1	none
CC(=O)Nc1ccc(S(=O)(=O)N(C)CC(=O)NC2=NCCS2)cc1	none
O=C1CC(N2CCOCC2)C(=O)N1c1cccc(Cl)c1 (stereo not drawn)	none
Cc1ccsc1C(=O)OCc1csc(-c2ccccc2)n1	none
C/C(N)=C(/C#N)C(=O)CSc1nnc(-c2ccc(OC(F)F)cc2)o1	none
Cc1ccccc1N1C(=O)C(Cl)=C(N2CCCCCC2)C1=O	none
CCC1(C)Cc2c(C#N)c(N)n(-c3ccccc3)c(=O)c2CO1 (stereo not drawn)	none
O=C(O)CCc1ccc(-c2cccs2)o1	HIV RNase H inh-1 89 | HIV RNase H inh-2 inactive
COC(=O)c1sc(NC(=O)C2CCCCC2C(=O)O)c(C(=O)OC)c1C (stereo not drawn)	none
COc1ccc(CCN2C(=O)C3C4C=CC(C4)C3C2=O)cc1OC (stereo not drawn)	none
COc1cccc(C2c3c(oc4ccc(Cl)cc4c3=O)C(=O)N2c2cc(C)on2)c1OC (stereo not drawn)	HIV RNase H inh-1 50.4 | HIV RNase H inh-2 inactive
CCOC(=O)N1CCC(n2c(SCC(=O)NCc3ccco3)nc3ccsc3c2=O)CC1	none
Cc1noc(C)c1CSc1nnc(-c2ccccc2)n1Cc1ccco1	none
CCC(C(=O)NC1CCCCC1)N(CC1CCCO1)C(=O)CNS(=O)(=O)c1ccc(OC)cc1 (stereo not drawn)	none
COc1ccc(/C(O)=C2\C(=O)C(=O)N(c3cc(C)on3)C2c2ccccc2OC)cc1C (stereo not drawn)	none
CCCOc1ccc(/C(O)=C2/C(=O)C(=O)N(CCN(C)C)C2c2ccncc2)cc1 (stereo not drawn)	none
O=C(Nc1nc2c(s1)CCCC2)C1COc2ccccc2O1 (stereo not drawn)	none
CCOC(=O)CSC1=C(C#N)C(c2ccc(F)cc2)C(C(C)=O)=C(C)N1 (stereo not drawn)	HIV RNase H inh-1 73.0 | HIV RNase H inh-2 inactive
Cc1cc(=O)n2[nH]c(-c3ccc(F)cc3)nc2n1	none
CC(C)Cn1c(-c2ccc(Cl)cc2)cnc1SCC(=O)N1CCOCC1	none
COc1ccc2c(c1)S/C(=C\C(=O)c1ccncc1)N2C	HIV RNase H inh-1 67 | HIV RNase H inh-2 inactive
O=C(Nc1sc2c(c1C(=O)NC1CCCCC1)CCC2)c1ccco1	none
Cc1cc(C)cc(NC(=O)NCc2nnc(SCc3ccccc3)n2C)c1	HIV RNase H inh-1 82.3 | HIV RNase H inh-2 inactive
COc1ccc(NC(C)=O)cc1NC(=O)CSc1nnc(-c2cccnc2)n1C	none
Cc1c(C(=O)O)sc(=S)n1-c1ccccc1	none
COc1ccc(-n2nnnc2SCC(=O)Nc2nnc(C)s2)cc1OC	none
CCC(Sc1nc(N)c(NC(=O)c2ccc(OC)c(OC)c2)c(=O)[nH]1)C(=O)OC (stereo not drawn)	none
COc1ccc(CCNC(=O)CSc2nc(C)nc3c2c(=O)n(C)c(=O)n3C)cc1OC	none
CC(=O)c1ccc(C(=O)Nc2nnc(-c3ccc(Cl)cc3)o2)cc1	none
CC(=O)c1ccc(N2CCCCCC2)c(F)c1	none
CCCNS(=O)(=O)c1ccc(OCC(=O)NCc2ccc3c(c2)OCO3)cc1	none
CCOC(=O)c1sc(NC(=O)CSc2nc(-c3ccco3)cc(C(F)(F)F)n2)c(C#N)c1C	HIV RNase H inh-1 76 | HIV RNase H inh-2 inconclusive
CCOC(=O)c1c(NC(=O)CSc2nnc(CNc3ccc(F)cc3)o2)sc(C(C)=O)c1C	none
Cc1cc(NC(=O)CSc2nc(-c3ccco3)cc(C(F)(F)F)n2)no1	none
CC(O)C(=O)NCCOCCOCCNC(=O)C(C)O (stereo not drawn)	none
CCSc1nnc(NC(=O)C(CC)Oc2ccccc2)s1 (stereo not drawn)	none
Cc1ccc(NC(=O)c2c(-c3c(F)cccc3Cl)noc2C)cc1F	none
Cc1cc(OCC(=O)Nn2cnnc2)ccc1Br	none
S=C(c1ccc(-c2ccccc2Cl)o1)N1CCOCC1	HIV RNase H inh-1 95 | HIV RNase H inh-2 51
N#CC1=C(N)SC(N)=C(C#N)C1c1ccnc2ccccc12	HIV RNase H inh-1 65 | HIV RNase H inh-2 60
COC(=O)C1=C(C)N(c2cccc(C(C)=O)c2)C(=O)C1	none
Nc1nc(SCC(=O)N2CCCc3ccccc32)n(-c2ccccc2)n1	none
CCOCCCNC(=O)C1CCN(S(=O)(=O)N2CC(C)CC(C)C2)CC1 (stereo not drawn)	none
O=C(O)C1C2C=CC(C2)C1C(=O)Nc1ccc(C(=O)N2CCCCC2)c(Cl)c1 (stereo not drawn)	none
NC(=O)c1c(N)sc(=S)n1-c1ccccc1	none
CCOC(=O)c1ccc2c(c1)nc(SCc1cn3ccsc3n1)n2CC	none
Clc1cccc(Cl)c1COc1ccccn1	none
